Compound activity from PubChem BioAssay.
Shown are actives, neighbours in structure and some others; about 2.8% of the full set was active somewhere.
HEK293 tox – cytotoxicity counter-screen for GLP-1 receptor inverse agonists. HEK293 cAMP-luciferase reporter cells, luminescence, 24 h. Potency, µM (top dose mostly 38.3 µM), actives largely listed as inhibitors. 0.13% of 410,000 active;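 note: loss of luciferase light is scored as toxicity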
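Quantitative HTS format, 1536 wells, 200 cells/uL seeded. Compounds: 23 nL, 24 h, 37 °C. Detection: luciferase reagent, luminescence at 12 min RT; decreased signal taken as cytotoxic.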
Mito fusion yeast – mitochondrial division inhibition or fusion activation; Potency, µM (top dose mostly 46.1 µM), usual class: activators; S. cerevisiae fusion-defective mutant growth rescue, CellTiterGlo 48 h; 0.23% of 320,000 active; note: nearly all actives have a fitted effect of over 45% in size
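Temperature-sensitive fusion-defective S. cerevisiae (e.g. fzo1-1, mgm1-5) were grown with compound in YPEG medium (3% ethanol, 3% glycerol) for 48 hours at 37C. Growth rescue was measured as viability by CellTiterGlo luminescence after 10 minutes at ambient.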
GLP-1R agonist – GLP-1 receptor (human) agonism; Potency, µM (titrated, usually from 45.6 µM), usual class: activators; 0.007% of 380,000 active; P43220; HEK293 GLP-1R CRE-luciferase, luminescence, 4-6 h; cells express a hypersensitive GLP-1R form
Target sequence (P43220 whole entry, looked up): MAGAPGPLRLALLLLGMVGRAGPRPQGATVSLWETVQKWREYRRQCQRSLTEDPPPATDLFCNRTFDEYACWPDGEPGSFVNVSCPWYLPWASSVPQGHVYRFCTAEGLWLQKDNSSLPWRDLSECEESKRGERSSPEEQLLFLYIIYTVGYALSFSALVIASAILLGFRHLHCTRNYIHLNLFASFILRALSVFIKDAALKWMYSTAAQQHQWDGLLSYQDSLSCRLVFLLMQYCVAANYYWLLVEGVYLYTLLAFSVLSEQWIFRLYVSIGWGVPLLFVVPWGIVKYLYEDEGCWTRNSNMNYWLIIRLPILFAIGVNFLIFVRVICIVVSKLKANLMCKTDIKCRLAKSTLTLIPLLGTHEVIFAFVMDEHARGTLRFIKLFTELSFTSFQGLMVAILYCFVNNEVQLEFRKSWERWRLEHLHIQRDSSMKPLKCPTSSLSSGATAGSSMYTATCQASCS
BRCA1 expr act – BRCA1 expression activation; MCF7-BRCA1-FFLuc reporter, luminescence, 48 h; response scale: scaled: vehicle 0%, 10 µM genistein 100%; Potency, µM (doses to about 46.1 µM), hits mostly activators; 1.1% of 380,000 active; note: nearly all actives have a fitted effect of over 80% in size
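First, MCF7-BRCA1-FFLuc cells (2000/well) attach for 2 h; next, compounds are pin-added and incubated 48 h at 37 °C; finally, luciferase reagent is added and luminescence read after 15 min.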
GLP-1R inv ag – acts as inverse agonist at human GLP-1 receptor; P43220; HEK293 GLP-1R CRE-luciferase, luminescence, 24 h; GLP-1R form is constitutively active; Potency, µM (highest dose often 38.3 µM), usual class: inhibitors; 1.6% of 410,000 active; AID 624417; note: nearly all actives have a fitted effect of over 55% in size
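HEK293 cells stably co-expressing constitutively active GLP-1R and a cAMP-responsive luciferase reporter were seeded in DMEM with 10% Nu serum, given compounds after 12 h, and incubated 24 h at 37 deg C. Luminescence was then read.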
Of the large screens only hits and unclear results are named; the others gave an inactive call; ! = not active in a repeat. Calls come from the whole dose curve; as a rule, active = well fitted curve in the direction sought with a large enough effect; inconclusive = small, poorly fitted or top-dose-only effect, or another doubt; inactive = no such curve, though single readings can be large; an effect the other way counts as inactive or inconclusive.

O=C(NCc1cccnc1)C1CCN(Cc2cc3ccccc3n2Cc2ccccc2)CC1	none (no result: Mito fusion yeast, GLP-1R agonist, BRCA1 expr act)
Cc1cc(C)cc(C(=O)NC(CC(N)=O)c2ccc(NC3CCCCCCC3)c([N+](=O)[O-])c2)c1 (centres undefined)	none
CC(=O)Nc1ccc2oc(-c3cc(F)c(F)cc3Cl)nc2c1	none
Cc1ccc(CNC(=O)CSCc2ccccc2F)cc1	BRCA1 expr act inconclusive
O=C(CCCOc1ccc(Cl)cc1)N1CCCCCC1	none
O=C(NCCCc1ccccc1)Nc1ccccc1	GLP-1R inv ag inconclusive
O=c1oc(Nc2cccc(Cl)c2)nc2ccccc12	BRCA1 expr act 7.08µM
COc1cccc(-c2cc(C(F)(F)F)nc(NCCc3ccccc3)n2)c1	GLP-1R inv ag inconclusive (no result: Mito fusion yeast)
CCn1nc(-c2ccccc2)c(-c2ccccc2)c(C(=O)Nc2nc(C)c(C(C)=O)s2)c1=O	GLP-1R inv ag 4.5µM (no result: Mito fusion yeast, GLP-1R agonist, BRCA1 expr act)
O=C(CSc1cn(Cc2ccccc2)c2ccccc12)Nc1nccs1	BRCA1 expr act 11µM
O=C1NC(=S)SC1=Cc1ccc(F)cc1	HEK293 tox inconclusive (no result: Mito fusion yeast)
O=[N+]([O-])c1nn(-c2ccc3c(c2)OCCO3)n(O)c1=NC1CCCCC1	Mito fusion yeast 12.6µM
Cc1cc(C)nc(-n2nc(C)cc2NC(=O)CN2CCCC(C)C2)n1 (centres undefined)	none
CC(C)CCN(C)C1CCN(S(=O)(=O)c2ccc(F)cc2)CC1	none
CC1(C(=O)Nc2ccc(Cl)c(Cl)c2)CCN1C(=O)CC1CCCC1 (centres undefined)	GLP-1R inv ag 14.1µM (no result: Mito fusion yeast)
COc1cccc(/C=C/c2onc(C)c2S(=O)(=O)N2CCC(C(=O)N3CCC(C)CC3)CC2)c1	none (no result: Mito fusion yeast, GLP-1R agonist, BRCA1 expr act)
CCOc1ccccc1C(=O)N(Cc1cccs1)c1ccc(Cl)cc1	GLP-1R inv ag 13µM (no result: Mito fusion yeast, GLP-1R agonist)
CCOC(=O)c1c(CSc2ccc(CC)cc2)oc2ccc(O)c(CN(C)C)c12	HEK293 tox inconclusive, GLP-1R inv ag 2.5µM
COCCNC(=O)CN(C(=O)c1ccc(N2CCCC2)nc1)c1ccc(Cl)cc1	none
COc1ccc2c(c1)c(CCNNC(=O)C(C)(C)C)c(C)n2C(=O)c1ccc(Cl)cc1	HEK293 tox inconclusive, GLP-1R inv ag 10µM (no result: Mito fusion yeast)
O=C(N/N=C/c1cccnc1)NC12CC3CC(CC(C3)C1)C2	none
CCOC(=O)c1cnc2ncnn2c1N	none
CCc1ccc(Nc2cc(C(=O)NCCCN(C)c3ccccc3)c3ccccc3n2)cc1	none (no result: Mito fusion yeast, GLP-1R agonist, BRCA1 expr act)
CN1CCN(CCOc2ccc(-c3ccccc3)cc2)CC1	BRCA1 expr act 7.94µM, GLP-1R inv ag inconclusive
CCOC(=O)c1c(-c2ccc(C)cc2)csc1NC(=O)CCN1CCOCC1	Mito fusion yeast 13µM, GLP-1R inv ag inconclusive
COc1ccc(C(=O)NC2CCCc3c2cnn3-c2cc(F)cc(F)c2)c(OC)c1OC (centres undefined)	Mito fusion yeast 11.2µM, GLP-1R inv ag inconclusive
COc1ccc(/C=N\NC(=O)C2=NNC(=O)C2C)cc1 (centres undefined)	BRCA1 expr act 2.8µM
CCCc1cc(C(=O)Nc2cccnc2Cl)no1	none
CCc1nc2oc3ccc(C)cc3c(=O)c2cc1C(=O)OC	BRCA1 expr act 6.3µM
CCCCOc1ccc(C(=O)Nc2ccc3c(c2)N(C(C)=O)CCC3)cc1	GLP-1R inv ag 1.12µM (no result: Mito fusion yeast, GLP-1R agonist, BRCA1 expr act)
c1ccc(Nc2nnc(-c3cccnc3)s2)cc1	none
Cc1cc(C)cc(Oc2nc(-c3ccccc3)cc(C)c2S(C)(=O)=O)c1	GLP-1R inv ag 4.5µM
CC1(C)Cc2nc(-c3ccccc3)nc(SCC(O)CO)c2CO1 (centres undefined)	none
CN(C)c1ccc(C=C2SC(=S)N(Cc3ccco3)C2=O)cc1	none (no result: Mito fusion yeast)
Cc1ccc(CC(=O)Nc2nc3ccccc3s2)cc1	BRCA1 expr act inconclusive, GLP-1R inv ag inconclusive
CCCOc1ccc(-c2nc(=S)[nH][nH]2)cc1	BRCA1 expr act 3.5µM
Clc1ccccc1C(c1ccccc1)(c1ccccc1)n1ccnc1	Mito fusion yeast 0.517µM!, GLP-1R inv ag 10µM
CC(=O)n1cc(N(C(=O)CCl)c2ccc(C)cc2)c2ccccc21	HEK293 tox inconclusive, GLP-1R inv ag 4.5µM
Cc1cc(S(=O)(=O)C(CNC(=O)COc2ccccc2)c2cccs2)ccc1F (centres undefined)	none (no result: Mito fusion yeast, GLP-1R agonist, BRCA1 expr act)
COc1ccccc1CNC(=O)Cc1csc(NC(=O)Nc2ccccc2OC)n1	HEK293 tox inconclusive, GLP-1R inv ag inconclusive
N/C(CS(=O)(=O)c1ccccn1)=N\OC(=O)c1ccccc1Cl	BRCA1 expr act 2.5µM
c1ccc(Cc2nnc(-c3ccccc3)o2)cc1	none
Cc1ccccc1-c1nnc(SCc2ccccc2)o1	BRCA1 expr act 10µM, GLP-1R inv ag inconclusive
Cc1cc(C(=O)NCCC2=CCCCC2)no1	BRCA1 expr act 10µM
COc1ccc(C(C)=O)cc1COc1ccc([N+](=O)[O-])c(C)c1	GLP-1R agonist inconclusive, GLP-1R inv ag inconclusive
CCCn1ncc2c(Nc3ccc(C)c(C)c3)ncnc21	BRCA1 expr act 8.91µM
COc1ccc(/C=N\NC(=O)c2ccccc2)cc1COc1ccc(F)cc1	GLP-1R inv ag 7.9µM
COC(=O)C(O)(CC(=O)Nc1ccc(Cl)cc1F)C(F)(F)F (centres undefined)	none
OCCN1CCN(CC/C=C2/c3ccccc3CSc3ccccc32)CC1	HEK293 tox inconclusive, GLP-1R inv ag 8.91µM (no result: Mito fusion yeast)
CCN(Cc1cc(=O)oc2cc(C)ccc12)c1ccccc1	GLP-1R inv ag 10µM
NC(=O)c1ccc(N2CCN(c3ccc(O)cc3)CC2)c([N+](=O)[O-])c1	none
Cc1ccc(OCC(=O)O/N=C(\N)c2ccccn2)cc1	BRCA1 expr act 6.3µM
Cc1ccccc1C(=O)N/N=C1/SCC(=O)N1Cc1ccccc1	none
CCOc1ccc(NC(=S)NC23CN4CN(CN(C4)C2)C3)cc1	none
COc1ccccc1OC(C)C(=O)O (centres undefined)	none
N/C(=N\OC(=O)c1ccc([N+](=O)[O-])cc1Cl)c1ccccn1	BRCA1 expr act inconclusive, GLP-1R inv ag 1.8µM
Cc1cc(=O)n2c(C)n[nH]c2n1	none
CCCCCC(=O)N1C[C@H](O)[C@@H](n2cc(-c3ccc(F)cc3)nn2)C[C@@H]1c1ccc(Cl)cc1	HEK293 tox inconclusive, GLP-1R inv ag 10µM (no result: Mito fusion yeast)
CCS(=O)(=O)c1ncc(N(Cc2ccco2)Cc2ccccc2F)c(C(=O)Nc2cccc(Cl)c2)n1	GLP-1R inv ag 8.9µM (no result: Mito fusion yeast, GLP-1R agonist, BRCA1 expr act)
CCN(CC)CCCn1c(C)cc2c(c1=O)C(c1ccccc1)C(C#N)=C(N)O2 (centres undefined)	Mito fusion yeast 11µM
CSc1ccc(Cl)c(C(=O)Nc2ccc(Cl)cn2)c1	GLP-1R inv ag inconclusive
CC1(C)CN(c2ccccc2)N(C(=O)c2ccc(C#N)cc2)C1=O	GLP-1R inv ag 3.16µM
CC(=O)Nc1ccc(C(=O)N/N=C/c2ccc(F)cc2)cc1	none
COc1cccc(CN2CCC(n3nccc3NC(=O)CCCc3ccccc3)CC2)c1O	GLP-1R inv ag inconclusive
